This passage reports growth results from PubChem BioAssay (NCI).

Common to all, as to assay: NCI-60 one-dose screen, 48 h (100 = growth as untreated, 0 = no growth, -100 = all killed)
What all share (details): 10 µM unless noted

In assay [1] the test system is HCT-15 colon.
The subject of assay [2] is HT29 colon.
Assay [3] deals with SNB-75 CNS.
Assay [4] concerns SNB-19 CNS.
Assay [5] deals with U251 CNS.
Assay [6] has as its system PC-3 prostate.
The test system of assay [7] is SK-MEL-5 melanoma.
The subject of assay [8] is UACC-62 melanoma.
The test system of assay [9] is LOX IMVI melanoma.
Assay [10] deals with SK-MEL-28 melanoma.
The subject of assay [11] is SK-MEL-2 melanoma.
Assay [12] has as its system EKVX NSCLC.
Assay [13] concerns SN12C renal.
The test system of assay [14] is UO-31 renal.
For assay [15], the system named is TK-10 renal.
For assay [16], the system named is ACHN renal.
The subject of assay [17] is CAKI-1 renal.
Assay [18] relates to A498 renal.
For assay [19], the system named is CCRF-CEM leukemia.
In assay [20] the test system is MOLT-4 leukemia.

“And” between values parts separate entries of the source, which are not always exact repeats. Equal entries are not always repeated. This is part of a sample that, as a whole, favours compounds with a hit. Of some 83,000 tested, about 20% had one in any assay.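 Results are percent growth after 48 hours of single-concentration exposure. 100 means growth as in untreated cells, lower positive values show inhibition; negative values down to -100 show cell death.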 The source made the active and inactive calls. How the source made its calls: active means growth percent below 10; inactive means the rest.

For the molecule `CC(C)Oc1ccc2cc(-c3nn(CC4CCNCC4)c4ncnc(N)c34)ccc2c1`, the growth in assay [1] is 61.9% (inactive) and -7.35% (active); in assay [2] it was 37.9% (inactive) and -13.1% (active); in assay [3] it was 59% (inactive) and -38.7% (active); in assay [4], 92.7% (inactive) and 24.8% (inactive); in assay [5], 77.7% (inactive) and -11.9% (active); in assay [6], 65.1% (inactive) and 16.6% (inactive). Further, the growth in [7] was 59.8% (inactive) and -94.4% (active); in assay [8] it was -65.3% (active); in assay [9], 69.8% (inactive) and -80.3% (active); in [10], 79.1% (inactive) and -85.7% (active); in assay [11] it was 100% (inactive); in assay [12] it was 97.4% (inactive) and 26.2% (inactive). The growth in [13] was 79.7% (inactive); in assay [14] it was 71.6% (inactive) and 36.9% (inactive); in assay [15] it was 82.2% (inactive) and 14.6% (inactive); in assay [16], 88.1% (inactive) and 14.1% (inactive); in [17], 106% (inactive) and 31% (inactive); in [18] it was 75% (inactive) and 16.7% (inactive). Further, the growth in assay [19] was 60.6% (inactive) and -23% (active); in assay [20], 29% (inactive) and -23.8% (active).
On to `Cc1ncsc1CCO`, for which the growth in [1] is 111% (inactive) and 106% (inactive); in assay [2] it was 101% (inactive) and 95.6% (inactive); in assay [3], 111% (inactive) and 91.5% (inactive); in assay [4] it was 108% (inactive) and 103% (inactive); in [5], 99.6% (inactive) and 99.8% (inactive); in assay [6] it was 103% (inactive) and 98.3% (inactive). In addition, the growth in assay [7] was 109% (inactive) and 98.2% (inactive); in assay [8], 111% (inactive) and 95.5% (inactive); in assay [9] it was 97.6% (inactive) and 103% (inactive); in [10], 116% (inactive) and 104% (inactive); in assay [11], 96.1% (inactive) and 107% (inactive); in assay [12] it was 112% (inactive) and 99.6% (inactive). Besides, the growth in [13] was 109% (inactive) and 96.6% (inactive); in assay [14], 95.7% (inactive) and 89.7% (inactive); in assay [15], 103% (inactive) and 89.4% (inactive); in assay [16], 107% (inactive); in [17] it was 101% (inactive); in assay [18] it was 81.3% (inactive) and 97.6% (inactive). The growth in assay [19] is 39.9% (inactive) and 121% (inactive); in assay [20], 105% (inactive) and 116% (inactive).
With `CC(C)(C)c1ccc(O)c(CNC2CCCCC2)c1`, the growth in assay [1] is 108% (inactive) and 84.5% (inactive); in [2], 79.1% (inactive) and 95.2% (inactive); in assay [3] it was 86% (inactive) and 82.8% (inactive); in assay [4] it was 89.2% (inactive) and 90.9% (inactive); in [5], 97.6% (inactive) and 88% (inactive); in assay [6], 82.5% (inactive) and 83.8% (inactive). Further, the growth was 92.6% (inactive) and 79.2% (inactive) in assay [7]; 96.6% (inactive) and 79.7% (inactive) in [8]; 86.2% (inactive) and 97.6% (inactive) in assay [9]; 105% (inactive) and 98.3% (inactive) in [10]; 94.6% (inactive) in [11]; 108% (inactive) in [12]. Also, the growth is 102% (inactive) and 91.4% (inactive) in [13]; 65.7% (inactive) and 78.9% (inactive) in assay [14]; 92.4% (inactive) in assay [15]; 116% (inactive) and 91.3% (inactive) in assay [16]; 111% (inactive) and 97.5% (inactive) in assay [17]; 110% (inactive) and 91.8% (inactive) in assay [18]. For the same molecule, the growth is 91.8% (inactive) and 86.6% (inactive) in assay [19]; 98.1% (inactive) and 81.2% (inactive) in assay [20].
For the molecule `O=C1C2=C(C(=O)c3ccccc31)C(O)(S(=O)(=O)O)C(O)(S(=O)(=O)O)C1N=CC=CC21` (stereo not given), the growth is 32.3% (inactive) and 38.7% (inactive) in [1]; 46.6% (inactive) and 21.4% (inactive) in [2]; 61.1% (inactive) and 35.1% (inactive) in assay [3]; 43.8% (inactive) and 48.5% (inactive) in [4]; 30.3% (inactive) and 18.7% (inactive) in [5]; 31.8% (inactive) and 30.2% (inactive) in [6]. The growth in assay [7] was 26.6% (inactive) and 29.7% (inactive); in assay [8], 51.3% (inactive) and 45.6% (inactive); in [9], 36.7% (inactive) and 24.7% (inactive); in assay [10] it was 89.2% (inactive) and 73% (inactive); in assay [11], 65.2% (inactive) and 47.4% (inactive); in assay [12], 36.4% (inactive) and 30.5% (inactive). The growth is 34.5% (inactive) and 39.1% (inactive) in assay [13]; 42.2% (inactive) and -0.599% (active) in assay [14]; 71.8% (inactive) and 68.1% (inactive) in assay [15]; 36.3% (inactive) and 32.8% (inactive) in assay [16]; 21.9% (inactive) and 15.8% (inactive) in assay [17]; 82.1% (inactive) and 33.9% (inactive) in assay [18]. Also, the growth is 25.1% (inactive) and 41.9% (inactive) in assay [19]; 25.6% (inactive) and 48.2% (inactive) in assay [20].
Take `Oc1c(CN2CCCCC2)ccc2cccnc12`: the growth in assay [1] was 33.6% (inactive) and 30.3% (inactive); in assay [2], 66.6% (inactive) and 28.6% (inactive); in assay [3], 82.5% (inactive) and 85.6% (inactive); in assay [4], 65.9% (inactive) and 74.1% (inactive); in assay [5], 41.8% (inactive) and 38.7% (inactive); in assay [6], 52.1% (inactive) and 39% (inactive). In addition, the growth in [7] is 45% (inactive) and -25.6% (active); in assay [8], 46% (inactive) and 45.6% (inactive); in assay [9], 27.3% (inactive) and 44.1% (inactive); in [10] it was 85.2% (inactive) and 85.7% (inactive); in [11] it was 96.9% (inactive) and 82.4% (inactive); in [12], 71.3% (inactive). The growth in assay [13] was 58.2% (inactive) and 59.2% (inactive); in [14], 8.37% (active) and -0.287% (active); in [15] it was 40.8% (inactive) and 48.7% (inactive); in assay [16], 7.15% (active) and 9.28% (active); in [17], 2.08% (active); in [18], 61.4% (inactive) and 62.9% (inactive). Besides, the growth in assay [19] was 16.6% (inactive); in assay [20], 38.2% (inactive) and 36% (inactive).
Consider `CC(O)(CC(=O)CC(=O)c1ccccc1)c1ccccc1` (stereo not given), for which the growth in assay [1] is 70.2% (inactive) and 69.4% (inactive); in assay [2] it was 105% (inactive) and 111% (inactive); in [3] it was 92.5% (inactive) and 126% (inactive); in assay [4] it was 95.8% (inactive) and 99.9% (inactive); in assay [5], 89.2% (inactive) and 84.3% (inactive); in [6], 80.9% (inactive). Further, the growth in assay [7] was 98.6% (inactive) and 93.6% (inactive); in [8], 101% (inactive) and 87.9% (inactive); in assay [9] it was 110% (inactive) and 82.3% (inactive); in assay [10] it was 99.4% (inactive) and 123% (inactive); in [11], 126% (inactive) and 110% (inactive); in [12] it was 103% (inactive). Moreover, the growth in [13] was 99.3% (inactive) and 85.3% (inactive); in [14], 96.8% (inactive) and 94.2% (inactive); in [15], 98.5% (inactive) and 111% (inactive); in [16], 94.9% (inactive) and 106% (inactive); in assay [17], 110% (inactive); in [18], 79.9% (inactive). Further, the growth in [19] is 95.4% (inactive) and 83% (inactive); in assay [20], 87.3% (inactive) and 113% (inactive).
In the case of `CC1=C[C@H]2c3c(c(O)c(O)c4oc5cc(O)cc(O)c5c(=O)c34)[C@H](c3cc(O)c(O)c4oc5cc(O)cc(O)c5c(=O)c34)[C@H]2C(C)(C)C1`, the growth in assay [1] is 15.4% (inactive) and 3.72% (active); in [2], -1.98% (active) and -20.8% (active); in [3] it was 24.1% (inactive) and -10.6% (active); in [4], 13.3% (inactive) and -11.3% (active); in assay [5], 0.997% (active) and -15.3% (active); in [6], 14.4% (inactive) and -26.9% (active). For the same molecule, the growth in [7] is -84.2% (active) and -98.1% (active); in assay [8], -43.1% (active) and -68.9% (active); in assay [9], -93.9% (active) and -100% (active); in assay [10] it was 10.3% (inactive) and -22.8% (active); in assay [11], -20% (active) and -41.4% (active); in assay [12], 21.4% (inactive) and -31.9% (active). Besides, the growth in [13] was 9.13% (active) and -8.98% (active); in [14], -5.69% (active) and -75.2% (active); in assay [15], 30.1% (inactive) and -5.84% (active); in assay [16], 18.1% (inactive) and -7.12% (active); in [17], -20.5% (active) and -2.78% (active); in assay [18], -4.52% (active) and -73.5% (active). Further, the growth in assay [19] is 6.01% (active) and -9.45% (active); in [20] it was 7.66% (active) and -18.8% (active).
As to `CCN(CC)C(=S)SSC(=S)N(CC)CC`, the growth in assay [1] was 81.4% (inactive) and 109% (inactive); in [2], 68.5% (inactive) and 94.4% (inactive); in assay [3], 72.6% (inactive) and 93.2% (inactive); in assay [4], 85.4% (inactive) and 97% (inactive); in [5], 58.5% (inactive) and 100% (inactive); in assay [6] it was 68.5% (inactive) and 108% (inactive). For the same molecule, the growth in assay [7] is 40.2% (inactive) and 110% (inactive); in assay [8], 69.6% (inactive) and 105% (inactive); in assay [9] it was 53% (inactive) and 98.4% (inactive); in assay [10], 61.5% (inactive) and 106% (inactive); in assay [11], 103% (inactive); in assay [12], 89.1% (inactive) and 113% (inactive). In addition, the growth in [13] was 78.9% (inactive) and 106% (inactive); in assay [14], 63.3% (inactive) and 90.7% (inactive); in assay [15] it was 96.9% (inactive); in [16], 71.1% (inactive) and 101% (inactive); in assay [17], 76.4% (inactive) and 87.5% (inactive); in assay [18], 83.7% (inactive) and 111% (inactive). Further, the growth in assay [19] was 16.9% (inactive) and 102% (inactive); in [20], 46% (inactive) and 93.2% (inactive).
